# System: Plasmodium falciparum
# Test: GSK_TCMDC: Inhibition of Plasmodium falciparum 3D7 in whole red blood cells, using parasite LDH activity as an index of growth. Test compounds present at 2uM
# Type: functional
row,Compound,Inhibition [%]
1,CC(=O)Nc1cccc(Nc2c3ccccc3nc3ccccc23)c1,82
2,Cc1nc(Cl)c2c(-c3ccccc3)csc2n1,84
3,COc1cc(OC)cc(C(=O)Nc2nc(-c3ccc(NC(=O)c4ccccc4)cc3)cs2)c1,88
4,O=C(c1ccccc1)N1CCC[C@](CCCN2CCN(c3ccccc3O)CC2)(c2ccc(Cl)c(Cl)c2)C1,80
5,O=[N+]([O-])c1ccc(-n2nc(-c3cccnc3)n(Cc3ccco3)c2=S)c(Cl)c1,95
6,Cl.Oc1cccc(Nc2ccnc3cc(-c4nccs4)ccc23)c1,98
7,CCCCNC(=O)C1CCCN(C(=O)c2ccc(O)c(-c3ccc(Cl)c(Cl)c3)c2)C1 (stereo not given),83
8,N=C(N)c1nc2ccccc2s1,87
9,Cc1ccccc1Oc1ccc(Nc2ccnc(Nc3cccc(C(N)=O)c3)n2)cc1C(F)(F)F.Cl,81
10,COc1cccc(-c2nc(Nc3ccncc3)c3ncn(C)c3n2)c1.O=C(O)C(F)(F)F,94
11,CCc1cc(-c2n[nH]c(C(F)(F)F)c2-c2ccccc2)c(O)cc1OC,84
12,COc1cc(Cc2cnc(N)nc2N)ccc1OCc1csc(-c2ccc(Cl)cc2)n1,93
13,CC(C)C(=O)NC(NC(=S)Nc1ccc(Br)cc1)C(Cl)(Cl)Cl (stereo not given),93
14,Cc1cc(OCCCN2CCCC2)ccc1NC(=O)COc1ccc(Cl)cc1C(=O)c1cc(C#N)cc(C(F)(F)F)c1,85
15,CCN1CCN(c2cc(C)c3cc(NC(=O)c4ccc(C(C)(C)C)cc4)ccc3n2)CC1,85
16,CC(C)CNC(=O)c1ccc(-c2cccc(CN3CCC(N4CCCC4)CC3)c2)nc1.O=C(O)C(F)(F)F,81
17,O=C(Nc1nccs1)c1sc2ccccc2c1O,96
18,Nc1[nH]c2ccccc2c(=O)c1-c1nc2ccccc2s1,97
19,CO/N=C(\C)c1ccc2c(c1)CCN(CCC1CCC(NC(=O)c3cccc(-c4noc(C)n4)c3)CC1)CC2.Cl (stereo not given),90
20,C=CCOc1cc(Cc2cnc(N)nc2N)cc(OC)c1OC.Cl,81
21,O=C(O)C(F)(F)F.O=C(O)CCc1ccc(-c2c[nH]c3ncc(-c4ccc5ncccc5c4)cc23)cc1,88
22,CC(C)Cc1csc(NC(=O)C=Cc2ccco2)c1C(=O)O,82
23,COc1ccc(NS(=O)(=O)c2ccc(Oc3nc(C)nc4sc5c(c34)CCCC5)cc2)cc1,96
24,C=CC(C)C1OC(=O)c2cc(OC)cc(OC)c21 (stereo not given),100
25,CN(C)Cc1ccc(CNC2CCN(Cc3ccccc3Cl)CC2)cc1.O=C(O)C(F)(F)F,82

# System: HepG2
# Test: GSK_TCMDC: Percent inhibition of human HepG2 cell line. Test compounds present at 10uM.
# Type: functional
row,Compound,Inhibition [%]
1,O=C(CN1C(=O)CC1S(=O)(=O)Cc1ccco1)NCCCCCCc1ccc(F)cc1 (stereo not given),0
2,CC(CC1CCCCC1)NCc1ccccc1OCCC(=O)N1CCCC1C(N)=O (stereo not given),5
3,Cc1nc(Nc2ccc(F)cc2)nc(N2CCc3ccccc3[C@@H]2C)c1C.Cl,12
4,Cl.O=C(NCCCCN1CCC(c2ccc3c(c2OCCCO)CCCC3)CC1)c1ccc(-c2ccc(C(F)(F)F)cc2)c(CO)c1,66
5,CCN(CC)CCCC(C)Nc1ccnc2cc(Cl)ccc12.O=P(O)(O)O.O=P(O)(O)O (stereo not given) [CHLOROQUINE PHOSPHATE],12
6,COc1cc2c(cc1C(F)(F)F)N(C(=O)Nc1ccc(Br)cn1)CC2,16
7,COc1cc(CCNCC(O)c2ccc([N+](=O)[O-])c(OCc3ccccc3)c2)cc(OC)c1OC.Cl (stereo not given),11
8,COc1ccc(CNC(=O)Nc2cccc(-c3csc(NC(=N)N)n3)c2)cc1,8
9,COc1cccc(-c2cc3c(NCc4ccncc4)nccc3s2)c1,0
10,Cc1csc2nc(C(C)c3ccc(NC(=O)c4cccs4)cc3)oc(=O)c12 (stereo not given),0
11,O=C(NNC(=O)c1ccc(CN2CCC(c3nc4ccccc4[nH]3)CC2)cc1)Nc1ccc(Oc2ccccc2)cc1.O=C(O)C(F)(F)F,0
12,N#Cc1cc(N(CCCOc2cccc(OC(F)(F)F)c2)Cc2ccccc2C(F)(F)F)ccc1C(F)(F)F,2
13,O=C(O)CCSc1ncnc2[nH]cnc12,7
14,Cc1cc2c(cc1C(F)(F)F)N(C(=O)Nc1ccc(C(=O)NCCN3CCCC3)cc1)CC2,10
15,CC1CN(c2ccc3[nH]cc(Sc4ccc(-c5cccs5)cc4)c3c2)CC(C)N1.Cl (stereo not given),29
16,CC(=O)Nc1cccc(Nc2c3ccccc3nc3ccccc23)c1,31
17,Cc1nc(Cl)c2c(-c3ccccc3)csc2n1,0
18,COc1cc(OC)cc(C(=O)Nc2nc(-c3ccc(NC(=O)c4ccccc4)cc3)cs2)c1,16
19,O=C(c1ccccc1)N1CCC[C@](CCCN2CCN(c3ccccc3O)CC2)(c2ccc(Cl)c(Cl)c2)C1,16
20,O=[N+]([O-])c1ccc(-n2nc(-c3cccnc3)n(Cc3ccco3)c2=S)c(Cl)c1,13

row,Compound,Inhibition [%]
1,Cl.Oc1cccc(Nc2ccnc3cc(-c4nccs4)ccc23)c1,0
2,CCCCNC(=O)C1CCCN(C(=O)c2ccc(O)c(-c3ccc(Cl)c(Cl)c3)c2)C1 (stereo not given),3
3,N=C(N)c1nc2ccccc2s1,1
4,Cc1ccccc1Oc1ccc(Nc2ccnc(Nc3cccc(C(N)=O)c3)n2)cc1C(F)(F)F.Cl,9
5,COc1cccc(-c2nc(Nc3ccncc3)c3ncn(C)c3n2)c1.O=C(O)C(F)(F)F,14
6,CCc1cc(-c2n[nH]c(C(F)(F)F)c2-c2ccccc2)c(O)cc1OC,9
7,COc1cc(Cc2cnc(N)nc2N)ccc1OCc1csc(-c2ccc(Cl)cc2)n1,39
8,CC(C)C(=O)NC(NC(=S)Nc1ccc(Br)cc1)C(Cl)(Cl)Cl (stereo not given),0
9,Cc1cc(OCCCN2CCCC2)ccc1NC(=O)COc1ccc(Cl)cc1C(=O)c1cc(C#N)cc(C(F)(F)F)c1,18
10,CCN1CCN(c2cc(C)c3cc(NC(=O)c4ccc(C(C)(C)C)cc4)ccc3n2)CC1,34
11,CC(C)CNC(=O)c1ccc(-c2cccc(CN3CCC(N4CCCC4)CC3)c2)nc1.O=C(O)C(F)(F)F,4
12,O=C(Nc1nccs1)c1sc2ccccc2c1O,0
13,Nc1[nH]c2ccccc2c(=O)c1-c1nc2ccccc2s1,16
14,CO/N=C(\C)c1ccc2c(c1)CCN(CCC1CCC(NC(=O)c3cccc(-c4noc(C)n4)c3)CC1)CC2.Cl (stereo not given),42
15,C=CCOc1cc(Cc2cnc(N)nc2N)cc(OC)c1OC.Cl,0
16,O=C(O)C(F)(F)F.O=C(O)CCc1ccc(-c2c[nH]c3ncc(-c4ccc5ncccc5c4)cc23)cc1,30
17,CC(C)Cc1csc(NC(=O)C=Cc2ccco2)c1C(=O)O,4
18,COc1ccc(NS(=O)(=O)c2ccc(Oc3nc(C)nc4sc5c(c34)CCCC5)cc2)cc1,5
19,C=CC(C)C1OC(=O)c2cc(OC)cc(OC)c21 (stereo not given),100
20,CN(C)Cc1ccc(CNC2CCN(Cc3ccccc3Cl)CC2)cc1.O=C(O)C(F)(F)F,23

# From ChEMBL document CHEMBL1157539, “Thousands of chemical starting points for antimalarial lead identification” (Nature, 2010)
